In PubChem BioAssay (NCI):
Values joined by “and” are separate entries in the source; they are usually repeats but may differ in a detail not shown here. Equal entries are not always repeated. The panel holds about 83,000 compounds, 20% with a hit somewhere; the sample as a whole holds those more often.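 How to read the values: 0–100, growth inhibition (40 = 60% inhibited); 0, no net growth; -100 to 0, cell death (-40 = 40% of starting cells died; -100 = all dead).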 A structure can be active in one record and inactive in another. Active and inactive are the calls of the source. Rule for the calls: active = growth percent below 10; inactive = the rest.

How the values were obtained:
Assay in all cases: NCI-60 one-dose screen, 48 h (100 = growth as untreated, 0 = no growth, -100 = all killed)
Settings in all cases: 10 µM unless noted
HCT-15 colon = system: HCT-15 colon
HT29 colon = system: HT29 colon
SNB-75 CNS = system: SNB-75 CNS
U251 CNS = system: U251 CNS
SK-MEL-5 melanoma = system: SK-MEL-5 melanoma
UACC-62 melanoma = system: UACC-62 melanoma
LOX IMVI melanoma = system: LOX IMVI melanoma
SK-MEL-28 melanoma = system: SK-MEL-28 melanoma
SK-MEL-2 melanoma = system: SK-MEL-2 melanoma
EKVX NSCLC = system: EKVX NSCLC
SN12C renal = system: SN12C renal
UO-31 renal = system: UO-31 renal
TK-10 renal = system: TK-10 renal
ACHN renal = system: ACHN renal
CAKI-1 renal = system: CAKI-1 renal
A498 renal = system: A498 renal
CCRF-CEM leukemia = system: CCRF-CEM leukemia
MOLT-4 leukemia = system: MOLT-4 leukemia
PC-3 prostate = system: PC-3 prostate
SNB-19 CNS = system: SNB-19 CNS

Compound	growth (HCT-15 colon)	growth (HT29 colon)	growth (SNB-75 CNS)	growth (U251 CNS)	growth (SK-MEL-5 melanoma)	growth (UACC-62 melanoma)	growth (LOX IMVI melanoma)	growth (SK-MEL-28 melanoma)	growth (SK-MEL-2 melanoma)	growth (EKVX NSCLC)	growth (SN12C renal)	growth (UO-31 renal)	growth (TK-10 renal)	growth (ACHN renal)	growth (CAKI-1 renal)	growth (A498 renal)	growth (CCRF-CEM leukemia)	growth (MOLT-4 leukemia)	growth (PC-3 prostate)	growth (SNB-19 CNS)
Nc1cc(-c2cccc(OC(F)(F)F)c2)nc2ccc(N3CCCC3)cc12	7.95% (active) and 7.96% (active) and 7.69% (active)	1.32% (active) and 5.14% (active) and -8.94% (active)	29.7% (inactive) and 34.7% (inactive)	-3.82% (active) and 5.25% (active) and 1.38% (active)	-41.1% (active) and -39.4% (active) and -14.8% (active)	8.8% (active) and 27.2% (inactive) and 38.7% (inactive)	2.06% (active) and 12.6% (inactive) and 20.4% (inactive)	-57.4% (active) and 37.1% (inactive) and 52.9% (inactive)	11.9% (inactive) and 37.9% (inactive) and 12.2% (inactive)	30.1% (inactive) and 29.9% (inactive) and 38.4% (inactive)	25.8% (inactive) and 27.9% (inactive) and 25.9% (inactive)	-6.86% (active) and 12.7% (inactive) and 14.1% (inactive)	46.7% (inactive) and 44.3% (inactive) and 40.9% (inactive)	27.4% (inactive) and 28.9% (inactive) and 26.3% (inactive)	30.7% (inactive) and 35.3% (inactive) and 41.7% (inactive)	19.9% (inactive) and 22.5% (inactive) and -7.01% (active)	-15.1% (active) and 2.73% (active) and 4.3% (active)	10.7% (inactive) and 12.7% (inactive) and 12.8% (inactive)	–	–
CCOc1ccc2cc(-c3nn(CC4CCNCC4)c4ncnc(N)c34)ccc2c1	81.7% (inactive) and 29.8% (inactive)	69.6% (inactive) and 18.5% (inactive)	52.9% (inactive) and 24.8% (inactive)	83.3% (inactive) and 40.2% (inactive)	90.5% (inactive) and -2.12% (active)	14.7% (inactive)	83% (inactive) and 5.47% (active)	104% (inactive) and -35.3% (active)	108% (inactive)	101% (inactive) and 55.6% (inactive)	82.9% (inactive) and 28.9% (inactive)	68.8% (inactive) and 45.7% (inactive)	77.1% (inactive) and 80.5% (inactive)	–	95.4% (inactive) and 81.9% (inactive)	73% (inactive) and 37% (inactive)	88.4% (inactive) and 9.5% (active)	66.1% (inactive) and -12.1% (active)	78% (inactive) and 31.4% (inactive)	–
CN(Cc1ccccc1)Cc1ccccc1	103% (inactive)	102% (inactive)	–	99% (inactive)	104% (inactive)	101% (inactive)	95.1% (inactive)	110% (inactive)	104% (inactive)	102% (inactive)	101% (inactive)	93% (inactive)	88.2% (inactive)	108% (inactive)	93.9% (inactive)	114% (inactive)	115% (inactive)	–	103% (inactive)	106% (inactive)
CCN(CC)CCC(CNc1c2ccc([N+](=O)[O-])cc2nc2cc(OC)c(OC)cc12)c1ccccc1 (stereo not given)	-29.4% (active) and -71.4% (active)	3.73% (active) and -97.3% (active)	-95.7% (active) and -97.6% (active)	-44.7% (active) and -100% (active)	-81.8% (active) and -100% (active)	-78.6% (active) and -100% (active)	-62.2% (active) and -100% (active)	-84.8% (active)	-11.9% (active) and -77.5% (active)	-23.6% (active) and -87.3% (active)	–	-73.9% (active) and -99.4% (active)	-4.61% (active) and -89.9% (active)	-58.9% (active) and -76.9% (active)	8.78% (active) and -76.1% (active)	-16.9% (active)	1.82% (active) and -50.9% (active)	–	-62.6% (active) and -97.1% (active)	–
O=[N+]([O-])c1ccccc1/C=N\Nc1ccccc1	42.5% (inactive) and 60.2% (inactive)	102% (inactive) and 111% (inactive)	–	84.7% (inactive) and 90% (inactive)	90.3% (inactive) and 88.6% (inactive)	18.7% (inactive) and 19.9% (inactive)	71.7% (inactive) and 53.4% (inactive)	115% (inactive) and 117% (inactive)	86.9% (inactive) and 107% (inactive)	69.3% (inactive) and 93.5% (inactive)	84.9% (inactive) and 87.6% (inactive)	50.6% (inactive) and 47.3% (inactive)	118% (inactive) and 92.6% (inactive)	61.4% (inactive) and 64.2% (inactive)	71.9% (inactive) and 60.8% (inactive)	79.7% (inactive) and 70.1% (inactive)	65.1% (inactive) and 50.8% (inactive)	76.4% (inactive) and 89.9% (inactive)	63% (inactive) and 56.5% (inactive)	96.2% (inactive) and 102% (inactive)
